Experimental data taken from paper PMC5540273 (PLoS ONE, 2017).

tested on: MAP3K4; settings: concentration: 1 μM, replicates: in singlicate; n = 1
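Note: KINOMEscan kinase panel screen.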

Compound | %Inh
COc1cccc(NC(=O)Nc2ccc(C)c(-c3ccc(C(=O)Nc4ccncc4)cc3)c2)c1 [GSK1398474] | 20%
CS(=O)(=O)Cc1ccc(Nc2nccc(-c3c(-c4cccc(NC(=O)C5CCCCC5)c4)nn4ncccc34)n2)cc1 [GSK350559] | 11%
COc1ccc(Nc2nccc(-c3ccc(NC(=O)c4cc5cc(F)ccc5[nH]4)cc3)n2)cc1 [GSK1229496] | 0%
Cc1cccc2c(-c3ccncn3)c(-c3ccc(F)cc3)nn12 [GW515532] | 0%
NS(=O)(=O)c1cccc(N/C=C2\C(=O)Nc3ccc(S(=O)(=O)Cc4c(Cl)cccc4Cl)cc32)c1 [GSK398099] | 0%
O=C(Nc1n[nH]c2nc(-c3ccco3)c(Br)cc12)C1CCN(Cc2ccccc2)C1.O=C(O)[C@H](O)[C@@H](O)C(=O)O (stereo not drawn) [SB-742034] | 0%
COc1ccc(-c2coc3ccc(-c4nnc(C)o4)cc23)cc1 | 8%
O=c1cc(N2CCOCC2)nc2n(Cc3ccccc3F)ccn12 [GSK2297428] | 0%
COC(=O)c1cccc(NC(=O)NC2CCN(c3ccnc(Nc4ccc(F)cc4)n3)C2)c1 (stereo not drawn) [GSK1379725] | 24%
Cc1c(Cn2c(C)c(C)n3c(=O)cc(N4CCOCC4)nc23)cccc1C(F)(F)F [GSK2328680] | 9%
CNC(=O)c1ccc(C)c(-n2c(C)cc(OCc3ccc(F)cc3F)c(Br)c2=O)c1 | 6%
COc1ccc(Nc2nccc(N3CCC(NC(=O)c4cc5ccccc5s4)C3)n2)cc1 (stereo not drawn) [GSK1379738] | 29%
CC(=O)c1cccc(NC(=O)NC2CCN(c3ccnc(Nc4ccc(F)cc4)n3)C2)c1 (stereo not drawn) [GSK1379710] | 30%
O=C1NC(=O)C(c2ccc(Cl)cc2)=C1Nc1cccc(Cl)c1 [SB-317651] | 1%
Cc1ccc(NC(=O)Nc2ccccc2F)cc1-c1ccc(C(=O)Nc2ccncc2)cc1 [GSK1398477] | 24%
Cc1ccc(NC(=O)c2ccc(Cl)cc2)cc1-c1ccc(C(=O)Nc2ccncc2)cc1 [GSK1398467] | 0%
Cc1ccccc1-c1cc(-c2c[nH]nc2-c2ccccn2)ccn1 [GW680061] | 14%
CC[C@@H]1CO[C@H](C(=O)Nc2ccccc2)CN1c1cc(-c2ccc3c(N)n[nH]c3c2)nc(NC)n1 [GSK2376236] | 0%

Compound | %Inh
COc1ccc(CSc2nnc(-c3ccc4ncsc4c3)o2)cc1C(F)(F)F | 7%
Cc1ccc(-c2nc(Nc3ccncc3)c3ccccc3n2)s1 [GSK189015] | 26%
Cc1ccccc1Cn1ccn2c(=O)cc(N3CCOCC3)nc12 [GSK2269905] | 30%
CS(=O)(=O)CCNCc1nc(-c2ccc3ncnc(Nc4ccc5c(cnn5Cc5ccccc5)c4)c3c2)cs1.Cl.Cl [GW569716] | 5%
Cc1nccc(-c2c(-c3ccc(F)cc3)ncn2CCCN2CCOCC2)n1.Cl [SB-282975] | 22%
Cn1cncc1C(=O)NC1CCN(c2ccnc(Nc3ccc(F)cc3)n2)C1 (stereo not drawn) [GSK1379717] | 13%
CN1c2ccc(-c3ccc(C(N)=O)cc3)cc2-c2[nH]ncc2S1(=O)=O | 0%
CC(C)c1cc(-c2ccc3c(N)n[nH]c3c2)nc(N)n1 [GSK2250882] | 1%
O=C(Nc1n[nH]c2nc(-c3cccs3)c(Br)cc12)C1CC1 [SB-735297] | 19%
Cc1ccc(NC(=O)Nc2ccc(Cl)cc2)cc1-c1ccc(C(=O)Nc2ccncc2)cc1 [GSK1398472] | 6%
Fc1ccc(-c2nn3cccc(F)c3c2-c2ccncc2)cc1 [GW475620] | 0%
CC(C)c1ccc(O)cc1Nc1ccnc2ccc(C(F)(F)F)cc12 [GW482059] | 13%
Fc1ccc(-c2nc3n(c2-c2ccncc2)CCS3)cc1 [GI98581] | 10%
O=C(Nc1n[nH]c2cc(-c3ccsc3)ccc12)C1CC1 [SB-732932] | 5%
Cc1cnc(N)c(/C=C/c2cncc(C(=O)NCCc3ccc(Cl)cc3Cl)c2)c1.Cl [GSK190937] | 0%
CC(=O)c1c(C)c2cnc(Nc3ccc(N4CCNCC4)cn3)nc2n(C2CCCC2)c1=O | 14%
COc1ccc2cc(-c3nc(-c4ccccc4C(C)C)[nH]c3-c3ccncc3)ccc2c1 [SB-660566] | 16%
CCc1ccc(-c2ccc3c(c2)-c2n[nH]cc2S(=O)(=O)N3C)cc1 | 19%
